High-throughput results: PubChem BioAssay, National Center for Advancing Translational Sciences (NCATS)
Hits are enriched below; roughly 4.2% of the tested compounds scored in any of these assays.
ALOX12 inh: Primary qHTS assay for inhibitors of human arachidonate 12S-lipoxygenase (ALOX12): Round 2. Polyunsaturated fatty acid lipoxygenase ALOX12 (Homo sapiens), P18054. purified 12hLO, xylenol orange hydroperoxide absorbance. Potency, µM (series often up to 108 µM), without a hit: top-dose activity change, negative = inhibition, hits mostly inhibitors. 1.1% of 580,000 active. AID 1671190, 2021
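Purified human 12hLO at 150 nM in 25 mM Hepes, 0.01% Triton X-100, pH 7.0, preincubated 15 min at room temperature with compound. Reaction started with 40 uM arachidonic acid, 30 min at room temperature. Hydroperoxide measured by Fe-xylenol orange, 573/405 nm absorbance ratio.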
Sfp inh: qHTS Assay for Inhibitors of Bacillus subtilis Sfp phosphopantetheinyl transferase (PPTase) | 4'-phosphopantetheinyl transferase ffp (Bacillus subtilis), Q9F4F7 | Biochemical Sfp PPTase activity, qHTS | Potency, µM, without a hit: largest response in the series, negative = inhibition, usual class: inhibitors | 3.5% of 310,000 active;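 also: the enzyme is Sfp with the accession as filed and its product quenches rhodamine fluorescence; 0% = enzyme reaction without inhibitor and -100% = no enzyme wells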
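Sfp 15 nM + cpd, 15 min RT; start w/ rhodamine-CoA 5 uM, BHQ-2-YbbR 12.5 uM (final); 50 mM Hepes pH 7.6, 10 mM MgCl2, 0.01% NP-40, 0.01% BSA; read 525/598 nm at 0 and 30 min.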
VDR inhibitor: Inhibitors of the vitamin D receptor (VDR): qHTS; AID 504847, 2011; Potency, µM, inactives show max response, negative = inhibition, usual class: inhibitors; VDR-SRC2-3 peptide fluorescence polarization, 2 h; Vitamin D3 receptor (Homo sapiens), P11473; 0.93% of 400,000 active
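Two reagent solutions held at 4 deg C in the dark were dispensed, compounds pinned at 23 nl, and the mixture incubated 2 h at room temperature. Read-out: fluorescence polarization of VDR–SRC2-3 peptide binding.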
PLK1 PBD block: qHTS for Inhibitors of PLK1-PDB (polo-like kinase 1 - polo-box domain): Primary Screen. Serine/threonine-protein kinase PLK1 (Homo sapiens), P53350. Plk1 PBD binding of FITC phosphopeptide, fluorescence polarization. Potency, µM, inactives show max response, negative = inhibition, hits mostly inhibitors. 2.8% of 360,000 active. AID 720504, 2013; also: series mostly up to about 57 µM; nearly all actives have a fitted effect of over 65% in size
Target sequence (P53350 whole entry, looked up, the tested form may be a part): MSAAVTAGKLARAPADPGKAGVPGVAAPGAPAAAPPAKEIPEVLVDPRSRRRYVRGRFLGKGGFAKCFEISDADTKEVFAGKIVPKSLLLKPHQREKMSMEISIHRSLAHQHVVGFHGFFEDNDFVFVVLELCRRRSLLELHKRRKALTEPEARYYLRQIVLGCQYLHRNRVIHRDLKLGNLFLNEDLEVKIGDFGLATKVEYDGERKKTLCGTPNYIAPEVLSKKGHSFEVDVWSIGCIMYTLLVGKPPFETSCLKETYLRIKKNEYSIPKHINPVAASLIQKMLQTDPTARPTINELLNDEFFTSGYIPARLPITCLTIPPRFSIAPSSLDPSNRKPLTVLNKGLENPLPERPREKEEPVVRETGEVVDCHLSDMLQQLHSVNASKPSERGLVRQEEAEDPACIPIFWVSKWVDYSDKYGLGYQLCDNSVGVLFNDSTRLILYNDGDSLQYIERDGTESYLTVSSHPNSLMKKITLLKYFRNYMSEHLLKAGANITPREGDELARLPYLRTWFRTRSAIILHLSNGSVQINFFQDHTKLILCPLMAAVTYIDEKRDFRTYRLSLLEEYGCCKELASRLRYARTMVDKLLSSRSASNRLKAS
* marks the source's active call; other numbers are inactive results; ? = inconclusive; . = no result given; ! = a repeat was not active; [ ] = another dose, or the depositor's remark. Calls follow the shape of the dose curve; as a rule, active = well fitted curve in the direction sought with a large enough effect; inconclusive = small, poorly fitted or top-dose-only effect, or another doubt; inactive = no such curve, though single readings can be large; an effect the other way counts as inactive or inconclusive. Unless noted, % is scaled to controls: 0 for no effect and ±100 for the full control effect; potency is read from the fitted curve at half-maximal effect.

SMILES | ALOX12 inh | Sfp inh | VDR inhibitor | PLK1 PBD block
N/C(=N\OC(=O)COc1ccc2ccccc2c1Br)c1ccccn1 | -5% | 56µM* | -6% | -4%
CC1(C)CC(NC(=O)c2cc3ccccc3cc2NC(=O)C2CC2)CC(C)(C)N1 | 44% | . | . | .
CCOC(=O)CCCc1ccc(/C(C)=N/NC(N)=S)cc1 | ? | 56µM* | ? | -8%
O=[N+]([O-])c1cc(-c2nnc(-c3ccccc3)o2)ccc1Oc1ccc(Cl)cc1 | -13% | 22% | 3% | -1%
N#Cc1ccc(/C=N/Nc2ccc(F)cc2)cc1 | 16µM* | . | . | .
COc1cccc(CNc2ccccc2O)c1OCc1ccccc1F | ? | 50µM* | -4% | -13%
COc1ccc(/C=N/Nc2cc(C)nc3ccc(Br)cc23)cc1 | ? | 56µM* | 1% | -2%
O=C(O)c1ccc(/C=N/n2cc(-c3ccccc3)[nH]c2=S)cc1 | 45µM* | 18µM* | -20% | 1%
CCOC(=O)C1(Cc2ccc(Cl)cc2)CCN(Cc2nccn2CC)CC1 | 1% | 16% | -6% | -12%
Cc1cccc(-c2nc(CS(=O)CC(=O)N3CCc4ccccc4C3)c(C)o2)c1 (stereo not given) | . | 40µM* | -25% | ?
O=C(CCN1C(=O)C2CC=C(Cl)CC2C1=O)N1CCCCC1 (stereo not given) | -8% | 89µM* | 2% | ?
CC(C)CC1C(C#N)=C(N)SC(N)=C1C#N | ? | ? | ? | 25%
CCOc1ccc(NC(=O)c2cc3n(n2)CC(c2ccc(Cl)cc2)OC3)cc1 (stereo not given) | 11% | . | . | .
Cc1cc(NC(=O)CSc2nnc(Cn3c(=O)sc4ccccc43)n2-c2ccccc2C)no1 | 3%[57.4 µM] | 12% | 0% | -8%
CC(=O)N1CCN(C(=O)c2cc(-c3ccco3)nc3ccccc23)CC1 | -101% | . | . | .
Cc1ccc(-n2c(=S)[nH]c3sc4c(c3c2=O)CCc2ccccc2-4)cc1 | ? | 13% | -20% | 30µM*
CC(C)Oc1ccc(/C=N/NC(N)=S)cc1 | ? | 2% | -7% | -3%
O=C(Nc1cc(Cl)ccc1Cl)c1ccccc1-c1ccccc1 | 7% | . | . | .
CC(=O)c1ccc(NC(=O)CNCC(c2ccccc2)N(C)C)cc1 (stereo not given) | -2% | 79µM* | ? | 19µM*
Cc1ccc(C)c(CN2CCCN(Cc3cc(C)ccc3C)S2(=O)=O)c1 | 0% | -2% | -3% | -1%
COC(=O)Cc1ccc(NC(=S)Nc2ccccn2)cc1 | 40µM* | -10% | -5% | -2%
CC(C)N1C/C(=C/c2ccsc2)C(=O)/C(=C/c2ccsc2)C1 | ? | ? | 16µM* | -18%
COc1cc(CN2CCN(Cc3ccc(SC)cc3)CC2)cc(OC)c1O | ? | 56µM* | 27% | -8%
COC(=O)[C@@]1(Sc2ccc(C)cc2)CC(=O)N[C@@H]1c1ccco1 | 40µM* | . | . | -9%
CN1CC(=O)N(c2ccc(Cl)cc2)Cc2c(NCCO)ncnc21 | -8% | . | . | .
SMILES | ALOX12 inh | Sfp inh | VDR inhibitor | PLK1 PBD block
O=c1cc(-c2ccccc2)[nH]n1-c1ccc([N+](=O)[O-])cc1 | ? | -2% | -18% | 21µM*
S=C(NCc1ccco1)Nc1ccccn1 | ? | -8% | -1% | -9%
CC(C)[C@H](NS(=O)(=O)c1ccccc1)C(=O)OCC(=O)N1N=C(c2ccc(Cl)cc2)CC1c1ccco1 (stereo not given in full) | 40µM* | -17% | -7% | -15%
Cc1cccc(CNC(=O)c2sc3ncnc(N(C)C4CCCCC4)c3c2C)c1 | -22% | . | 6% | .
CN(C)Cc1cc(C(C)(C)C)cc(N2CCOCC2)c1O | ? | . | 6% | 1%
O=C(/C=C\NCC(=O)c1ccccc1)c1ccc2ccccc2c1 | 35µM* | -13% | ? | -24%
COc1ccc(C(N)=O)cc1NC(=O)CC(O)(C(F)(F)F)C(F)(F)F | 2% | 10% | 2% | -4%
Oc1ccc(Nc2nc(NCC3CCCO3)c3ccccc3n2)cc1 (stereo not given) | ? | -14% | -18% | 5%
CC(=O)Nc1cccc(Oc2nc(C)cc(C)c2C#N)c1 | 9%[57.4 µM] | 16% | ? | 24µM*
CCOC1=C2[C@H](c3ccc(CC)cc3)N(S(=O)(=O)c3ccc(C)cc3)C[C@H]2C(C#N)(C#N)C(C#N)(C#N)C1 | -7% | . | . | 17µM*
O=C(c1cccc(Cl)c1)N1CCC(c2nn(-c3ccc(Cl)cc3)c(=O)[nH]2)CC1 | 14µM* | . | . | .
Cc1cccc(C(=O)n2c(=S)nc3cc(C)ccn32)c1 | 66% | 8.9µM* | -19% | 21µM*
Cc1ccc(CN2CCN(C(=O)c3cccc4ccccc34)CC2)cc1 | 1.3µM* | -36% | 14% | 4%
Cc1cc(C)n2nc(C(=O)NCc3cccc(C(F)(F)F)c3)nc2n1 | 8% | 17% | 10% | -7%
COc1ccc(-c2nc3c(-c4ccccc4)cnn3cc2C)cc1F | 1% | 29% | -8% | -4%
COc1ccc(OC)c(-n2c(-c3cc(-c4ccc(F)cc4)n[nH]3)n[nH]c2=S)c1 | ? | ? | -7% | -13%
NC(=O)C1CCN(c2cc(Cl)nc(N)n2)CC1 | 10% | -16% | 79µM* | 8.4µM*
COc1ccc(-c2cc(C(=O)O)c3cc(C)cc(C)c3n2)c(OC)c1 | -7% | . | . | .
COc1ccc(/C=C/C(=O)Nc2ccccc2)cc1OC | 5% | 0% | 1% | 2%
Cc1ccc(NC(=O)CCNS(=O)(=O)c2ccc3[nH]c(=O)oc3c2)cc1C | -10% | 5% | -15% | -10%
O=C(Cn1cc(S(=O)(=O)Cc2cccc(Cl)c2)c2ccccc21)Nc1ccc(F)c(Cl)c1 | -29% | . | 18% | .
O=[N+]([O-])c1ccc(/C=N/NC(=S)Nc2ccc(Cl)cc2Cl)s1 | ? | 56µM* | 2% | -9%
CC(C)n1c(CN2CCN(Cc3ccccc3)CC2)nc2c1c(=O)n(C)c(=O)n2C | -10% | . | . | .
O=C(CC12CC3CC(CC(C3)C1)C2)NCc1ccc(F)cc1 | 22% | 8% | -26% | 30µM*
O=c1[nH]ncn1-c1ccccc1C(F)(F)F | 16% | 0% | -2% | 2%
CCCCC(=O)NC(c1ccc(N(C)C)cc1)c1ccc2cccnc2c1O (stereo not given) | ? | 11% | -27% | 27µM*
Cc1nnc(SCc2ccc([N+](=O)[O-])cc2)o1 | -8% | -1% | ? | 3.8µM*
